# Data published in PubChem BioAssay.
# Records with an inconclusive call do not appear. The source made the active and inactive calls.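 How the source made its calls, unless noted: active means fitted half-maximal concentration within 10 nM to 100 µM, steepness 0.5 to 2, significant signal drop, low assay interference; inactive means the rest.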
# Columns and labels:
# [1] = molecular target: GTPase HRas (Homo sapiens) (UniProt P01112); assay: inhibitors of GTP binding to wildtype Ras, dose response, biochemical, multiplex bead flow cytometry (AID 1335); conditions: bead-based flow cytometry, Bodipy-GTP binding to GST-Ras; at 100 µM (top of the series)
# [2] = yeast TOR pathway RPL19A-GFP modulators, primary screen, cell-based, S. cerevisiae, multiplex flow cytometry (AID 1862; in the data active means percent of DMSO control GFP below about 86%;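 further: lower values mimic rapamycin by blocking the RPL19A rise seen in DMSO cells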); conditions: S. cerevisiae RPL19A-GFP strain, flow cytometry fluorescence, 3 h; at 10 µM; stronger effect = lower value
# [3] = modulators of MEP2-GFP levels in yeast, primary screen, S. cerevisiae, multiplex flow cytometry (AID 1867;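 active means GFP response, as percent of the DMSO control, above the screen-wide mean plus 3 SD, about 139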;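 further: median GFP channel fluorescence of barcode-gated MEP2-GFP cells measured by flow cytometry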); conditions: S. cerevisiae MEP2-GFP strain, 3 h, at 10 µM, stronger effect = higher value
# [4] = modulators of CIT2-GFP expression in yeast, primary screen, S. cerevisiae, GFP fusion, multiplex flow cytometry (AID 1870;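 active means percent response above a set limit, the screen-wide mean plus 3 SD, cut at about 130% in these data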;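 further: barcoded CIT2-GFP strain pooled with four other GFP strains with rapamycin as positive control; median GFP fluorescence per well over plate mean of DMSO wells so 100% = DMSO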); conditions: 3 h, at 10 µM, stronger effect = higher value
# [5] = modulators of LAP4-GFP expression in yeast, primary screen, S. cerevisiae, multiplex flow cytometry (AID 1873;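 active means GFP signal, as percent of the solvent control, above the screen mean plus 3 SD, about 149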); conditions: 3 h, at 10 µM, stronger effect = higher value
# [6] = modulators of AGP1-GFP expression in yeast TOR pathway, primary screen, cell-based, multiplex flow cytometry, S. cerevisiae (AID 1887;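 active means GFP signal above the screen-wide mean plus 3 SD, that is over about 124.5% of the solvent control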;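 further: AGP1-GFP fusion strain of S. cerevisiae within a five-strain barcoded multiplex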); conditions: 3 h, at 10 µM, stronger effect = higher value
# [7] = inhibitors of CD8+ T cell-vesicle binding, pilot screen, LFA-1/ICAM-1 modulator project, MLPCN validation set, flow cytometry (AID 2523;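 active means response below a set limit, under 55% cells CD8-positive and vesicle-bound, and CD8 cells' 90th-percentile brightness under 279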;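 on vesicle binding response: mean PE anti-B7-1 fluorescence of CD8+ cells relative to row control; 100% = QL9-loaded vesicles with DMSO vehicle in the same plate row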); conditions: 2C mouse CD8+ T cells, at 7 µM, stronger effect = lower value; double positive events: measured here: CD8+/vesicle+ event percentage
# [8] = molecular target: Integrin beta-1 (Homo sapiens) + Integrin alpha-4 (Homo sapiens) (UniProt P13612+P05556); assay: inhibition of HUTS-21 binding to VLA-4, pilot screen, VLA-4 allosteric modulator project, U937 cells, HUTS-21 mAb, flow cytometry, validation set (AID 2674;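 active means inhibition above 50%, about 3 SD of the validation set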;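 further: antibody binding induced by the VLA-4 ligand LDV present at three times its Kd; 0% = LDV ligand with antibody and no compound and 100% = antibody without LDV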); conditions: HUTS-21 LIBS mAb binding, at 6.7 µM, stronger effect = higher value
# [9] = superoxide lowering in aged yeast cells, pilot screen, validation compound set (AID 2706;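 active means superoxide response below 65% of plate, a cut near 3 SD across the whole screen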;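 further: yeast exposed to compound for one week at 30 degrees C before staining; 100% = mean of all compound wells on the same plate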); conditions: S. cerevisiae aging, superoxide DHE fluorescence; at 10 µM; stronger effect = lower value
# [10] = molecular target: Beta-adrenergic receptor kinase 1 (Homo sapiens) (UniProt P25098); assay: GRK2 binders displacing RNA aptamer, biochemical, validation, human GRK2, bead flow cytometry (AID 488806;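 active means aptamer binding inhibition above 30%, about 3 SD of noise from non-fluorescent compounds; inactive means inhibition at or below 30%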); conditions: bead-bound GRK2, FAM-aptamer displacement, at 10 µM, stronger effect = higher value
# [11] = molecular target: Beta-2 adrenergic receptor (Homo sapiens) (UniProt P07550); assay: beta2AR agonists driving receptor internalization, pilot screen, cell-based, FAP fluorogen, flow cytometry, validation set (AID 504459;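 active means percent response above 42, roughly 3 SD of non-fluorescent test compounds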;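 further: agonist-driven loss of surface beta2AR via internalization measured by FAP dye flow cytometry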); conditions: Am2.2-beta2AR cells, FAP surface receptor flow cytometry; at 10 µM; stronger effect = higher value
# [12] = molecular target: AP-2 complex subunit beta (Homo sapiens) (UniProt P63010); assay: inhibitors of arrestin peptide binding to AP2, pilot screen, biochemical, validation set, GST-AP2 beads, flow cytometry (AID 504541;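 active means inhibition above 54%, about 3 SD of non-fluorescent compounds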;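 further: AP2 carries R879A mutation and is captured from E. coli lysate; bead-bound FITC arrestin peptide fluorescence measuring arrestin peptide binding to AP2; 0% = DMSO wells and 100% = excess unlabeled arrestin peptide control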); conditions: FITC arrestin peptide, at 10 µM, stronger effect = higher value
# [13] = yeast V-ATPase proton transport modulators, S. cerevisiae, pHLuorin, HTS validation (AID 504600; in the data active means response above about 15%;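 further: plate controls were DMSO for no effect and reference compound for full effect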); conditions: S. cerevisiae pHLuorin cytosolic pH, at 10 µM, stronger effect = higher value
# [14] = system: anti-desmoglein-3 scFv antibody binding to human DSG3; assay: inhibitors of anti-DSG3 scFv binding to DSG3, pilot screen, biochemical, validation compound set, bead-based, flow cytometry (AID 588368;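 active means binding below the plate cutoff, the plate median minus 3 SD, with a reading above zero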;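 further: signal is the median channel fluorescence of bead-bound GFP antibody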); conditions: Protein G beads, DSG3-Fc, scFv-GFP binding, at 10 µM, stronger effect = lower value
# [15] = system: Botulinum neurotoxin type F light chain protease (Clostridium botulinum); assay: Botulinum neurotoxin type F light chain protease inhibition, multiplex microsphere flow cytometry, validation set (AID 588459; call rule not given here); conditions: multiplex microsphere protease substrate cleavage assay, at 10 µM, stronger effect = higher value
# [16] = molecular target: Botulinum neurotoxin type A (Clostridium botulinum) (UniProt P0DPI0); assay: BoNT/A light chain protease inhibitors, biochemical, multiplex microsphere flow cytometry, validation set (AID 588460; call rule not given here); conditions: at 10 µM, stronger effect = higher value
# [17] = molecular target: Lethal factor (Bacillus anthracis) (UniProt P15917); assay: Lethal factor protease inhibitors, Bacillus anthracis, multiplex microsphere cleavage assay, validation set (AID 588461; call rule not given here); conditions: flow cytometry, at 10 µM, stronger effect = higher value
# [18] = inhibitors of fungal efflux pumps CDR1, CDR2, MDR1, pilot screen, validation compound set, multiplex, phenotypic (AID 588506;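 active means efflux inhibition above 0.42, the validation set average plus 4 SD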;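 further: Nile Red retained in cells so higher fluorescence means more efflux inhibition; 0 = negative control wells and 1 = enniatin B 25 µM full block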); conditions: S. cerevisiae pump-expressing triplex, Nile Red efflux flow cytometry; at 10 µM; stronger effect = higher value
# [19] = molecular target: ATP-binding cassette sub-family B member 6 (Homo sapiens) (UniProt Q9NP58); assay: ABCB6 transporter inhibitors, pilot screen, K562-ABCB6 cells, flow cytometry, validation set (AID 588550;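 active means inhibition above the screen-wide mean plus 3 SD, about 51%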;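 further: 0% = DMSO wells and 100% = benzethonium chloride 70 µM positive control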); conditions: K562-ABCB6 porphyrin accumulation, 1 h, at 10 µM, stronger effect = higher value
# [20] = promoters of myeloid differentiation in arrested cells, primary screen, cell-based, GFP/MAC1 double positive, flow cytometry, validation set (AID 588685;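 active means differentiation response of at least 50%, scaled between solvent and reference control, from cells with both markers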;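 further: compound exposure lasts four days before antibody staining and flow analysis; 0% = DMSO wells and 100% = 5 µM fulvestrant positive control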); conditions: ER-HoxA9 marrow cells, stronger effect = higher value
# Sequence of ATP-binding cassette sub-family B member 6 (Homo sapiens) (Q9NP58 whole entry, looked up): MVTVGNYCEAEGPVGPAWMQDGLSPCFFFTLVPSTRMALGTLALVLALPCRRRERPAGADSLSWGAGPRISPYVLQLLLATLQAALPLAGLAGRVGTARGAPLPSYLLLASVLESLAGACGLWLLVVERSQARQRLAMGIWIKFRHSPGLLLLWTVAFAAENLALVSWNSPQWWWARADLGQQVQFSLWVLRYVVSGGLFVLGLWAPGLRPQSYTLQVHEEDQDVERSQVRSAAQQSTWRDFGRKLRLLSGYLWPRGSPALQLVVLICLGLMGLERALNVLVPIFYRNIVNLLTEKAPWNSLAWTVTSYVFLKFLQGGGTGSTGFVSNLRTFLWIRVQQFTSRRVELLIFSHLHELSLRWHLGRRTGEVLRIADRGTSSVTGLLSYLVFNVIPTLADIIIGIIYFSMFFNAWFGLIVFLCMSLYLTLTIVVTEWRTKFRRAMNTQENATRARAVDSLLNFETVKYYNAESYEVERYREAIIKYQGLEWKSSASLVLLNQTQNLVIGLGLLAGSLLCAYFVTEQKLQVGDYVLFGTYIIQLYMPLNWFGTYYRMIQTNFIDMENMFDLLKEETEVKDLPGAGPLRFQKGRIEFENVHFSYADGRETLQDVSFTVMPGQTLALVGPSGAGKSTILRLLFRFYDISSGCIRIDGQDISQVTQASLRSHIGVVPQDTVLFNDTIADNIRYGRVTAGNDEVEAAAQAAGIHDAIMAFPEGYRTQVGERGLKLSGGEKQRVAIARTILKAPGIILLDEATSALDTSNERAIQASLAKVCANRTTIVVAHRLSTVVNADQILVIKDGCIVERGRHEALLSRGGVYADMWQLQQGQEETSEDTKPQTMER
# Sequence of Botulinum neurotoxin type A (Clostridium botulinum) (P0DPI0 whole entry, looked up): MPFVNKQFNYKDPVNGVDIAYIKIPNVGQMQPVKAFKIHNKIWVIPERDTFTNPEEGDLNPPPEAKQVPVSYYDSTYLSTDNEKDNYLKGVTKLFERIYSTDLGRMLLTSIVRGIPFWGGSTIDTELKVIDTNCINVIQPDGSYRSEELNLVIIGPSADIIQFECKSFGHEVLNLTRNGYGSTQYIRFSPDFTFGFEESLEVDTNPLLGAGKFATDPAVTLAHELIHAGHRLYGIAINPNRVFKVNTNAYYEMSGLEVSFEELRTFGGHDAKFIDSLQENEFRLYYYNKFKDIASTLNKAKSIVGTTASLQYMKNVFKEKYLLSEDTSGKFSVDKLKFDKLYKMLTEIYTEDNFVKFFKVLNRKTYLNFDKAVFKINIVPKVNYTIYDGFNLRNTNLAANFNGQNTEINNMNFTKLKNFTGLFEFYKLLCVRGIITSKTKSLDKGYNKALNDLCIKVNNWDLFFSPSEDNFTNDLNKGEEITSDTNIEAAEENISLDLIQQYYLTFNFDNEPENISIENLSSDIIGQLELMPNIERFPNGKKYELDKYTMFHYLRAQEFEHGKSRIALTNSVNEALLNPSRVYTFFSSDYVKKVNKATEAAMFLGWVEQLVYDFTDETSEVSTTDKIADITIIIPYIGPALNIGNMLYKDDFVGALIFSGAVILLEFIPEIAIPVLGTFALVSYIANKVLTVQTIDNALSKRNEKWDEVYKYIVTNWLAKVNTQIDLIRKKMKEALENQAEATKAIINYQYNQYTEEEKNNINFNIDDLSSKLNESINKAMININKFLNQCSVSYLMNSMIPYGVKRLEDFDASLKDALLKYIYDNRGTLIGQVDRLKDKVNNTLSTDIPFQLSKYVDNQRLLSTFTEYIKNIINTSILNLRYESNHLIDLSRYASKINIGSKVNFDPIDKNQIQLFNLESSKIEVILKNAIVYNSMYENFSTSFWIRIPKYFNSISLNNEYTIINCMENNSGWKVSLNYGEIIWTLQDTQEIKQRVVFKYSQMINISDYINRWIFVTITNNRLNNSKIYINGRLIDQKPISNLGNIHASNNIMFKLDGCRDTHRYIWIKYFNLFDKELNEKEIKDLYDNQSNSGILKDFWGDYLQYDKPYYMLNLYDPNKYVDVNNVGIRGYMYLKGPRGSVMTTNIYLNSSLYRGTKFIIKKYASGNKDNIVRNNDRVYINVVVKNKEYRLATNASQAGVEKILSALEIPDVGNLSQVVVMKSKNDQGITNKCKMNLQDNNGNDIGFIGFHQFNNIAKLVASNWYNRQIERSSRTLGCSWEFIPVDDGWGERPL
# Sequence of Lethal factor (Bacillus anthracis) (P15917 whole entry, looked up): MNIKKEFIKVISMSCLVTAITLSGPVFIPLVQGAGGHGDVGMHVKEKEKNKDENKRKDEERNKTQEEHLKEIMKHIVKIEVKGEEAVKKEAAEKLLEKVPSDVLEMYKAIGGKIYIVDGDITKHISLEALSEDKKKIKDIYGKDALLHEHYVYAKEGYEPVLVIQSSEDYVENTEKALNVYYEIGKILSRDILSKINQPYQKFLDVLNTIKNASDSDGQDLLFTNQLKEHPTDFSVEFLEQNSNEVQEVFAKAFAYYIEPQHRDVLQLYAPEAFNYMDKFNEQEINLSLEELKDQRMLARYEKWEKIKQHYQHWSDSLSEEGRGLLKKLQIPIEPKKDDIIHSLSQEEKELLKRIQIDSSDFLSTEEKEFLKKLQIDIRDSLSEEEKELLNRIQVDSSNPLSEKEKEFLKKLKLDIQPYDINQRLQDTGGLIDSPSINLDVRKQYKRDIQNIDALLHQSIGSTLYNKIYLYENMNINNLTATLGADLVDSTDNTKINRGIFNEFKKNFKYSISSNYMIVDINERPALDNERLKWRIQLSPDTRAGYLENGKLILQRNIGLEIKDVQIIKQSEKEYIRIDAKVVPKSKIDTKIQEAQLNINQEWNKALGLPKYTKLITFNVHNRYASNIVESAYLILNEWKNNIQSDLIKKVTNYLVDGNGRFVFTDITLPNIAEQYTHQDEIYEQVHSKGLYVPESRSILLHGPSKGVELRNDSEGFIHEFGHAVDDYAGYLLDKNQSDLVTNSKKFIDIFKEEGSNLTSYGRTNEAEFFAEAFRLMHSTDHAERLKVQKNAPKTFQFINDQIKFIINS
# Sequence of Beta-2 adrenergic receptor (Homo sapiens) (P07550 whole entry, looked up): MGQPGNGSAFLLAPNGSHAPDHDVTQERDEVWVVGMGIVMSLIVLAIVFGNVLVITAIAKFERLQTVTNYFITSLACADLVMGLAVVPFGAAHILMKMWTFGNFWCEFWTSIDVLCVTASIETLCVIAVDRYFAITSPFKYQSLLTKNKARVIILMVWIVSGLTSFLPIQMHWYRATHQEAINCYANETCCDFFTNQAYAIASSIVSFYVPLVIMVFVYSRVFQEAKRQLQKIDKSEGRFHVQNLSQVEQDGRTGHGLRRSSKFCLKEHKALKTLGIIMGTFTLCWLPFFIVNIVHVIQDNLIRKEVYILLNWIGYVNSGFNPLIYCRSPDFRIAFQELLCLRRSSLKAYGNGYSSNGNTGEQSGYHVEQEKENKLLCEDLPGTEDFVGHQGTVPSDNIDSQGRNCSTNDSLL
# Sequence of Beta-adrenergic receptor kinase 1 (Homo sapiens) (P25098 whole entry, looked up): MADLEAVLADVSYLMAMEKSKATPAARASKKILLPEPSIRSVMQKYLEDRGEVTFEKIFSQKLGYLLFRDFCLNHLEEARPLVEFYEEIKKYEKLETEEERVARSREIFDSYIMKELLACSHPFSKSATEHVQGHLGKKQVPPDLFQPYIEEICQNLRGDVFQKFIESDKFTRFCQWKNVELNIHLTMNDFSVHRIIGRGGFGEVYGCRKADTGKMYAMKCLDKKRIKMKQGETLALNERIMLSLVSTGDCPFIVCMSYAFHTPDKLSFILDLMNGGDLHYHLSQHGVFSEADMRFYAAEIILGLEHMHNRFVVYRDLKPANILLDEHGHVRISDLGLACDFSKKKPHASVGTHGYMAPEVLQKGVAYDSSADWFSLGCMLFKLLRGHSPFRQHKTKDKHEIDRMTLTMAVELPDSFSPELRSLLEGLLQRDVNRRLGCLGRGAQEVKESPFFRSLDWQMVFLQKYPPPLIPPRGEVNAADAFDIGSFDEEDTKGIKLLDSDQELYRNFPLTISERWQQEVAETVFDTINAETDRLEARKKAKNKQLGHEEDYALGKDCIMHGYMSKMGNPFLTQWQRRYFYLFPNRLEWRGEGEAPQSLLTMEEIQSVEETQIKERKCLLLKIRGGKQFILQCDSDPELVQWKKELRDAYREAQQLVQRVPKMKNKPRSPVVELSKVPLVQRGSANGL
# Sequence of GTPase HRas (Homo sapiens) (P01112 whole entry, looked up): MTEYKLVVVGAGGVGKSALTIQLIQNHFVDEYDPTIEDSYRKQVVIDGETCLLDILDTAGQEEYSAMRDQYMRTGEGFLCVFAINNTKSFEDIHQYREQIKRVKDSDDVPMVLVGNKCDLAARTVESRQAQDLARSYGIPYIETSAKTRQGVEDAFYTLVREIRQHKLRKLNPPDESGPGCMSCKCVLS
smiles,measurement,setting,value
O=C(O)c1cn(Cc2ccccc2Cl)c2ccccc12,"GTP binding, percent of control",[1],82.2%
O=C1NC(=S)N(Cc2ccco2)C(=O)/C1=C\c1cccs1,"GTP binding, percent of control",[1],95.1%
Cc1ccc(-n2c(O)c(/C=N/c3ncc(Br)cc3Br)c(=O)[nH]c2=O)cc1,"GTP binding, percent of control",[1],116%
Cc1ccccc1OCCCn1cc(C(=O)O)c2ccccc21,"GTP binding, percent of control",[1],92.4%
COCCCn1c(N)c(C(=O)Nc2sc3c(c2C(=O)OC)CCCC3)c2nc3ccccc3nc21,"GTP binding, percent of control",[1],51.7%
Cc1ccc(C)c(OCCCn2cc(C(=O)O)c3ccccc32)c1,"GTP binding, percent of control",[1],88.6%
CCN(CC)c1ccc(/C=N/c2sc3c(c2C#N)C2CCN3CC2)c(O)c1,"GTP binding, percent of control",[1],104%
Cc1nn(Cc2ccccc2)c(Cl)c1C(=O)O,"GTP binding, percent of control",[1],86.7%
CCn1nc(/C=C/c2ccccc2)nc2c(=O)n(C)c(=O)nc1-2,"GTP binding, percent of control",[1],76.7%
CCCCN1C(=O)/C(=C\c2ccco2)C(=O)N(CCc2ccccc2)C1=O,"GTP binding, percent of control",[1],131%
O=C(O)c1cn(Cc2ccc(Cl)cc2)c2ccccc12,"GTP binding, percent of control",[1],89.3%
CC(Oc1ccc(-c2ccccc2)cc1)C(=O)O (configuration not stated),"GTP binding, percent of control",[1],172%
Cc1cc(OCCCn2cc(C(=O)O)c3ccccc32)ccc1Cl,"GTP binding, percent of control",[1],83.9%
CN1C(=O)N(C)C(=O)C2(Cc3c(ccc4ccccc34)N(C)C2)C1=O,"GTP binding, percent of control",[1],82.6%
CCOC(=O)c1c(NC(=O)c2c(N)n(CCCOC)c3nc4ccccc4nc23)sc2c1CCCC2,"GTP binding, percent of control",[1],144%
O=c1[nH]c(=S)[nH]c(O)c1N=Nc1cc2c(cc1[N+](=O)[O-])OCO2,"GTP binding, percent of control",[1],66.6%
CN(C)c1ccc(/C=C/C=C2/C(=O)NC(=O)N(c3ccccc3)C2=O)cc1,"GTP binding, percent of control",[1],81.4%
C[C@]12CC[C@@H](O)C[C@@H]1CC[C@@H]1[C@@H]2CC[C@]2(C)[C@@H](O)CC[C@@H]12,percent of DMSO control GFP,[2],95.4% (inactive)
same,GFP response vs DMSO,[3],107% (inactive)
same,percent response of DMSO control,[4],83% (inactive)
same,GFP response vs DMSO,[5],150% (active)
same,"GFP response, % of DMSO",[6],106% (inactive)
same,double positive events,[7],58.5%
same,vesicle binding response,[7],122% (inactive)
same,inhibition,[8],-7.79% (inactive)
same,superoxide response (% of plate),[9],98% (inactive)
same,aptamer binding inhibition,[10],3% (inactive)
same,response,[11],0.4% (inactive)
same,inhibition,[12],-7.18% (inactive)
same,response,[13],2.4% (inactive)
same,binding (% of control),[14],103% (inactive)
same,inhibition,[15],1.2% (inactive)
same,inhibition,[16],0.9% (inactive)
same,inhibition,[17],3.5% (inactive)
same,efflux inhibition (fraction of control),[18],0.08 (inactive)
same,inhibition,[19],7% (inactive)
same,differentiation response,[20],-13.3% (inactive)
C[C@@H]1O[C@@H](O[C@H]2C[C@@H](O)[C@]3(CO)[C@H]4[C@H](O)C[C@]5(C)[C@@H](C6COC(=O)C6)CC[C@]5(O)[C@@H]4CC[C@]3(O)C2)[C@H](O)[C@H](O)[C@H]1O (some centres not stated),percent of DMSO control GFP,[2],97.3% (inactive)
same,GFP response vs DMSO,[3],102% (inactive)
same,percent response of DMSO control,[4],105% (inactive)
same,GFP response vs DMSO,[5],112% (inactive)
same,"GFP response, % of DMSO",[6],119% (inactive)
same,double positive events,[7],62.7%
same,vesicle binding response,[7],183% (inactive)
same,inhibition,[8],6.55% (inactive)
same,superoxide response (% of plate),[9],94.2% (inactive)
same,aptamer binding inhibition,[10],1% (inactive)
same,response,[11],-12.8% (inactive)
same,inhibition,[12],-5.57% (inactive)
same,response,[13],-2.1% (inactive)
same,binding (% of control),[14],104% (inactive)
same,inhibition,[15],-0.5% (inactive)
same,inhibition,[16],-0.7% (inactive)
same,inhibition,[17],3.5% (inactive)
same,efflux inhibition (fraction of control),[18],-0.04 (inactive)
same,inhibition,[19],-3% (inactive)
same,differentiation response,[20],-4% (inactive)
O=C1CCCC2=C1C(c1cccnc1)Nc1ccccc1N2 (configuration not stated),percent of DMSO control GFP,[2],105% (inactive)
same,GFP response vs DMSO,[3],95.1% (inactive)
same,percent response of DMSO control,[4],121% (inactive)
same,GFP response vs DMSO,[5],89.4% (inactive)
same,"GFP response, % of DMSO",[6],107% (inactive)
same,double positive events,[7],64.4%
same,vesicle binding response,[7],211% (inactive)
same,inhibition,[8],-5.64% (inactive)
same,superoxide response (% of plate),[9],98% (inactive)
same,aptamer binding inhibition,[10],-2% (inactive)
same,response,[11],-5.46% (inactive)
same,inhibition,[12],-4.18% (inactive)
same,response,[13],-6.46% (inactive)
same,binding (% of control),[14],99.8% (inactive)
same,inhibition,[15],0.4% (inactive)
same,inhibition,[16],-2.1% (inactive)
same,inhibition,[17],-4% (inactive)
same,efflux inhibition (fraction of control),[18],-0.07 (inactive)
same,inhibition,[19],-9% (inactive)
same,differentiation response,[20],-4.64% (inactive)
COP(=O)(OC)C(O)C(Cl)(Cl)Cl (configuration not stated),percent of DMSO control GFP,[2],103% (inactive)
same,GFP response vs DMSO,[3],98.3% (inactive)
same,percent response of DMSO control,[4],102% (inactive)
same,GFP response vs DMSO,[5],99.9% (inactive)
same,"GFP response, % of DMSO",[6],102% (inactive)
same,double positive events,[7],62.8%
same,vesicle binding response,[7],230% (inactive)
same,inhibition,[8],9.92% (inactive)
same,superoxide response (% of plate),[9],94.8% (inactive)
same,aptamer binding inhibition,[10],3% (inactive)
same,response,[11],-7.88% (inactive)
same,inhibition,[12],-9.07% (inactive)
same,response,[13],0.81% (inactive)
same,binding (% of control),[14],97.9% (inactive)
same,inhibition,[15],-1% (inactive)
same,inhibition,[16],-0.6% (inactive)
same,inhibition,[17],-2.9% (inactive)
same,efflux inhibition (fraction of control),[18],-0.17 (inactive)
same,inhibition,[19],-2% (inactive)
same,differentiation response,[20],12.9% (inactive)
CC(C)C[C@H]1C(=O)N2CCCC2[C@]2(O)O[C@](NC(=O)[C@@H]3C=C4c5cccc6[nH]cc(c56)CC4N(C)C3)(C(C)C)C(=O)N12 (some centres not stated),percent of DMSO control GFP,[2],93.5% (inactive)
same,GFP response vs DMSO,[3],116% (inactive)
same,percent response of DMSO control,[4],96.6% (inactive)
same,GFP response vs DMSO,[5],79.2% (inactive)
same,"GFP response, % of DMSO",[6],96.6% (inactive)
same,double positive events,[7],61.2%
same,vesicle binding response,[7],108% (inactive)
same,inhibition,[8],-162% (inactive)
same,superoxide response (% of plate),[9],94.2% (inactive)
same,aptamer binding inhibition,[10],5% (inactive)
same,response,[11],-35.9% (inactive)
same,inhibition,[12],4.91% (inactive)
same,response,[13],3.06% (inactive)
same,binding (% of control),[14],109% (inactive)
same,inhibition,[15],-7% (inactive)
same,inhibition,[16],-1.6% (inactive)
same,inhibition,[17],-34.6% (inactive)
same,efflux inhibition (fraction of control),[18],0.41 (inactive)
same,inhibition,[19],10% (inactive)
same,differentiation response,[20],-6.55% (inactive)
